This is part of a sample that, as a whole, favours compounds with a hit. Of some 79,000 tested, about 15% had one in any assay. The source made the active and inactive calls. No stated cut-off is given here; in the data, active means growth inhibition above about 70%; inactive means the rest.
Tests used:
[1] = NCI Yeast Anticancer Drug Screen. Data for the rad52 strain (AID 147);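 further: 0% = growth of vehicle-treated control cultures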; conditions: S. cerevisiae rad52 mutant growth inhibition, active compounds read high
Procedure, shortened: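 Vehicle-treated cultures served as the reference for growth inhibition of compound-exposed yeast bearing a DNA repair mutation.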

[2] = NCI Yeast Anticancer Drug Screen. Data for the wt1 strain (AID 149);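 further: 0% = growth of vehicle-treated wt1 cultures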; conditions: S. cerevisiae wt1 strain (SPY 50644) growth inhibition, active compounds read high
Procedure, shortened: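 Growth inhibition read against vehicle controls after compound exposure of the wt1 yeast strain.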

[3] = NCI Yeast Anticancer Drug Screen. Data for the rad50EPP+ strain (AID 151);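 further: 0% = growth of vehicle-treated control cultures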; conditions: S. cerevisiae rad50 mutant strain, active compounds read high
Procedure, shortened: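 In this screen, rad50EPP+ yeast were exposed to compounds. Growth inhibition was scored against vehicle-treated controls.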

[4] = NCI Yeast Anticancer Drug Screen. Data for the rad50 strain (AID 155);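 further: 0% = growth of vehicle-only cultures of the same strain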; conditions: S. cerevisiae rad50 strain growth inhibition, active compounds read high
Procedure, shortened: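 Readout: growth inhibition relative to vehicle-treated cultures. Compound exposure was carried out in a genetically defined yeast strain deficient in DNA damage repair.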

[5] = NCI Yeast Anticancer Drug Screen. Data for the mec2-1 strain (AID 157); conditions: S. cerevisiae mec2-1 strain, active compounds read high
Procedure, shortened: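 Vehicle-treated cultures served as reference for growth inhibition of compound-exposed mec2-1 yeast.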

[6] = NCI Yeast Anticancer Drug Screen. Data for the rad14 strain (AID 159);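 further: 0% = growth of vehicle-treated control cultures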; conditions: S. cerevisiae rad14 strain growth inhibition, active compounds read high
Procedure, shortened: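 Growth inhibition vs vehicle controls; genetically altered yeast strain (DNA damage repair defect) treated with test compounds.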

[7] = NCI Yeast Anticancer Drug Screen. Data for the sgs1 mgt1 strain (AID 161);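 further: 0% = growth of cultures given vehicle only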; conditions: S. cerevisiae sgs1 mgt1 strain, active compounds read high
Procedure, shortened: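 Genetically altered yeast, compound exposure, growth inhibition relative to vehicle.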

[8] = NCI Yeast Anticancer Drug Screen. Data for the CLN2oe strain (AID 163);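 further: 0% = growth of vehicle-only control cultures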; conditions: S. cerevisiae CLN2oe strain, active compounds read high
Procedure, shortened: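 Inhibition relative to vehicle-treated yeast is reported. Cells: strain with genetic alteration in cell-cycle control, grown with compound.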

[9] = NCI Yeast Anticancer Drug Screen. Data for the cln2 rad14 strain (AID 165);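 further: 0% = growth equal to vehicle treated cultures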; conditions: S. cerevisiae cln2 rad14 strain, active compounds read high
Procedure, shortened: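 Each compound was tested on cln2 rad14 yeast. Inhibition of growth was calculated against vehicle-exposed controls.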

[10] = NCI Yeast Anticancer Drug Screen. Data for the bub3 strain (AID 167); conditions: S. cerevisiae bub3 mutant strain, active compounds read high
Procedure, shortened: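 Readout: yeast growth inhibition, expressed relative to vehicle-only wells. The test organism is a mutant strain from a panel with lesions in DNA repair or checkpoint genes.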

[11] = NCI Yeast Anticancer Drug Screen. Data for the mlh1 strain (AID 171);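 further: 0% = growth of vehicle-treated control cultures of the same strain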; conditions: S. cerevisiae mlh1 strain growth inhibition, active compounds read high
Procedure, shortened: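 Vehicle-normalised growth inhibition of a repair- or checkpoint-altered yeast strain following compound treatment.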

[12] = NCI Yeast Anticancer Drug Screen. Data for the sgs1 strain (AID 173);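 further: 0% = growth of vehicle-only control cultures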; conditions: S. cerevisiae sgs1 mutant, active compounds read high
Procedure, shortened: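 Screen format: yeast with repair or checkpoint alterations, compound exposure, growth read relative to vehicle.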

[13] = NCI Yeast Anticancer Drug Screen. Data for the mlh1 rad18 strain (AID 175); conditions: S. cerevisiae mlh1 rad18 strain growth inhibition, active compounds read high
Procedure, shortened: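 Vehicle-treated cultures served as the reference for growth inhibition in a yeast strain carrying DNA damage repair alterations exposed to each compound.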

[14] = NCI Yeast Anticancer Drug Screen. Data for the rad18 strain (AID 177); conditions: S. cerevisiae rad18 mutant growth inhibition, active compounds read high
Procedure, shortened: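 Test articles were incubated with altered yeast defective in DNA damage repair. Results are given as inhibition of growth versus vehicle.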

[15] = NCI Yeast Anticancer Drug Screen. Data for the wt2 strain (AID 169);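 further: 0% = growth of vehicle-treated yeast cultures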; conditions: S. cerevisiae wt2 strain growth inhibition, active compounds read high
Procedure, shortened: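 Inhibition of yeast growth was determined after compound treatment, normalised to controls receiving only vehicle.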

[16] = at 5.0 µM (retest, dose inferred, filed as 0.5)
[17] = at 50.0 µM (retest, dose inferred, filed as 5.0)

Measured: growth inhibition

CC(=O)N1C(=O)/C(=C\C(=O)c2ccc(Cl)cc2)c2ccccc21
inactive: [1]; at 1.2 µM 8% | [1]; at 3.7 µM 34% | [1]; at 11.0 µM 59% | [2]; at 1.2 µM 5% | [2]; at 3.7 µM 7% | [2]; at 11.0 µM 31% | [3]; at 1.2 µM -2% | [3]; at 3.7 µM 12% | [3]; at 11.0 µM 22% | [3]; at 33.0 µM 47% | [4]; at 1.2 µM 11% | [4]; at 3.7 µM 0% | [4]; [16] 44% | [4]; at 11.0 µM 51% | [5]; at 1.2 µM -3% | [5]; at 3.7 µM -8% | [5]; [16] 45% | [5]; at 11.0 µM 17% | [6]; at 1.2 µM -16% | [6]; at 3.7 µM -10% | [6]; at 11.0 µM 8% | [7]; [16] 41% | [8]; at 1.2 µM -38% | [8]; at 3.7 µM -14% | [8]; at 11.0 µM 2% | [8]; at 33.0 µM 66% | [9]; [16] 14% | [10]; at 1.2 µM 2% | [10]; at 3.7 µM -23% | [10]; [16] 13% | [10]; at 11.0 µM -15% | [11]; at 1.2 µM -18% | [11]; at 3.7 µM 2% | [11]; at 11.0 µM 31% | [12]; at 1.2 µM -15% | [12]; at 3.7 µM 17% | [12]; at 11.0 µM 49% | [14]; at 1.2 µM 14% | [14]; at 3.7 µM 32% | [14]; at 11.0 µM 66%
active: [1]; at 33.0 µM 93% | [1]; at 100.0 µM 94% | [2]; at 33.0 µM 79% | [2]; at 100.0 µM 94% | [3]; at 100.0 µM 72% | [4]; at 33.0 µM 90% | [4]; [17] 96% | [4]; at 50.0 µM 76% | [4]; at 100.0 µM 92% | [5]; at 33.0 µM 81% | [5]; [17] 98% | [5]; at 50.0 µM 87.4% | [5]; at 100.0 µM 91% | [6]; at 33.0 µM 71% | [6]; at 100.0 µM 92% | [7]; [17] 96% | [7]; at 50.0 µM 86.3% | [8]; at 100.0 µM 90% | [9]; [17] 91% | [9]; at 50.0 µM 77.2% | [10]; at 33.0 µM 81% | [10]; [17] 96% | [10]; at 50.0 µM 85.8% | [10]; at 100.0 µM 92% | [11]; at 33.0 µM 78% | [11]; at 100.0 µM 92% | [12]; at 33.0 µM 87% | [12]; at 100.0 µM 92% | [13]; [16] 80% | [13]; [17] 97% | [13]; at 50.0 µM 80.7% | [14]; at 33.0 µM 92% | [14]; at 100.0 µM 92%

CCCCCCCCCCCCCCCCCCNC(=S)/N=C\C1=C(O)c2ccccc2C1=O
active: [4]; [17] 86% | [7]; at 50.0 µM 71% | [10]; [17] 84%
inactive: [1]; at 1.2 µM 17% | [1]; at 3.7 µM 4% | [1]; at 11.0 µM 12% | [1]; at 33.0 µM 17% | [1]; at 100.0 µM 19% | [2]; at 1.2 µM -44% | [2]; at 3.7 µM -2% | [2]; at 11.0 µM -5% | [2]; at 33.0 µM -5% | [2]; at 100.0 µM -3% | [3]; at 1.2 µM -6% | [3]; at 3.7 µM 7% | [3]; at 11.0 µM 26% | [3]; at 33.0 µM 42% | [3]; at 100.0 µM 60% | [4]; at 1.2 µM -1% | [4]; at 3.7 µM 0% | [4]; [16] 5% | [4]; at 11.0 µM 0% | [4]; at 33.0 µM 4% | [4]; at 50.0 µM 60% | [4]; at 100.0 µM 9% | [5]; at 1.2 µM -3% | [5]; at 3.7 µM -1% | [5]; [16] -16% | [5]; at 11.0 µM -5% | [5]; at 33.0 µM 2% | [5]; [17] 37% | [5]; at 50.0 µM 36.7% | [5]; at 100.0 µM 2% | [6]; at 1.2 µM 0% | [6]; at 3.7 µM 3% | [6]; at 11.0 µM 7% | [6]; at 33.0 µM 10% | [6]; at 100.0 µM 11% | [7]; [16] -13% | [7]; [17] 18% | [8]; at 1.2 µM -10% | [8]; at 3.7 µM -7% | [8]; at 11.0 µM -5% | [8]; at 33.0 µM -13% | [8]; at 100.0 µM -4% | [10]; at 1.2 µM -5% | [10]; at 3.7 µM -9% | [10]; [16] -2% | [10]; at 11.0 µM -4% | [10]; at 33.0 µM -3% | [10]; at 50.0 µM 69.7% | [10]; at 100.0 µM 52% | [15]; at 1.2 µM -2% | [15]; at 3.7 µM -2% | [15]; at 11.0 µM 1% | [15]; at 33.0 µM 13% | [15]; at 100.0 µM 36% | [11]; at 1.2 µM -1% | [11]; at 3.7 µM -1% | [11]; at 11.0 µM -3% | [11]; at 33.0 µM -2% | [11]; at 100.0 µM -1% | [12]; at 1.2 µM 0% | [12]; at 3.7 µM 6% | [12]; at 11.0 µM 13% | [12]; at 33.0 µM 15% | [12]; at 100.0 µM 30% | [13]; [16] -13% | [13]; [17] 63% | [13]; at 50.0 µM 53% | [14]; at 1.2 µM 8% | [14]; at 3.7 µM 11% | [14]; at 11.0 µM 22% | [14]; at 33.0 µM 30% | [14]; at 100.0 µM 26%
